This is part of a sample that, as a whole, favours compounds with a hit. Of some 83,000 tested, about 20% had one in any assay.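 Cell lines were cultured in 96-well plates, exposed to a single compound concentration, and assessed for percent growth 48 hours later.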 Unmarked numbers belong to inactive results. Calls of active or inactive are those of the source. Rule for the calls: active = growth percent below 10; inactive = the rest.
What was measured:
Experiment in all cases: NCI-60 one-dose screen, 48 h (100 = growth as untreated, 0 = no growth, -100 = all killed)
Conditions in all cases: 10 µM unless noted
T-47D breast = system: T-47D breast
BT-549 breast = system: BT-549 breast
MDA-MB-435 melanoma = system: MDA-MB-435 melanoma
SW-620 colon = system: SW-620 colon
MCF7 breast = system: MCF7 breast
HCT-116 colon = system: HCT-116 colon
HCC-2998 colon = system: HCC-2998 colon
KM12 colon = system: KM12 colon

SMILES	growth (T-47D breast)	growth (BT-549 breast)	growth (MDA-MB-435 melanoma)	growth (SW-620 colon)	growth (MCF7 breast)	growth (HCT-116 colon)	growth (HCC-2998 colon)	growth (KM12 colon)
CC(=O)O[C@H]1CC[C@@]2(C)C(=CC[C@@H]3[C@@H]2CC[C@]2(C)C(=O)N(O)C(=O)C[C@@H]32)C1	87.1%	91.9%	104%	72.6%	76%	76.3%	78.1%	71.8%
COc1cc(-c2cc3ncccc3c3nc(OCCN(C)C)c4cccnc4c23)cc(OC)c1OC	37%	41.6%	18.1%	17.4%	3.86% (active)	-21.8% (active)	17.1%	18.7%
N#CC1c2ccccc2-c2ccccc2N1C(=O)c1ccccc1 (stereo not drawn)	73.7%	21.5%	-13.6% (active)	27.3%	22.3%	6.83% (active)	-46.1% (active)	5.94% (active)
O=c1c(CNc2ccc(S(=O)(=O)Nc3ncccn3)cc2)coc2ccccc12	81.1%	93.6%	119%	98.4%	86.1%	91.3%	101%	115%
CC1(C)CC[C@]2(CO)CC[C@]3(C)C(=CC[C@@H]4[C@@]5(C)CC[C@H](NCO)C(C)(C)[C@@H]5CC[C@]43C)[C@@H]2C1	4.47% (active)	59.1%	-5.37% (active)	-71.9% (active)	-26.3% (active)	-78.2% (active)	6.82% (active)	-80.7% (active)
COc1ccc(-c2nc(SCC(=O)Nc3ccc(C(C)=O)cc3)[nH]c(=O)c2C#N)cc1	89.4%	82.2%	111%	112%	97.5%	76.3%	105%	101%
Clc1ccc2c(NCCNc3nc(-c4ccccc4)cc(-c4ccccc4)n3)ccnc2c1	-59.7% (active)	75.1%	-82.6% (active)	-53.7% (active)	-68.7% (active)	-69.9% (active)	-28.7% (active)	5.29% (active)
Cc1ccnc2c(OCc3ccccc3)cccc12	72.8%	101%	90.2%	92%	38.3%	92.4%	86.6%	82.8%
Oc1ccc(CCC2CCCC(CCc3ccc(OCCF)cc3)N2)cc1 (stereo not drawn)	72.8%	96.4%	99.5%	112%	89%	86%	88.4%	104%
Nc1c2c(nc3ccc(Br)cc13)CC(c1ccccc1)CC2=O (stereo not drawn)	43.1%	42.9%	-43.4% (active)	26.1%	21.1%	31.9%	62.9%	24.7%
CC1(C)CC[C@]2(C(=O)Nc3ccccn3)CC[C@]3(C)C(=CC[C@@H]4[C@@]5(C)C/C(=C/c6ccncc6)C(=O)C(C)(C)[C@@H]5CC[C@]43C)[C@@H]2C1	13.3%	35.7%	14.8%	20%	21.7%	-1.02% (active)	25%	-6.73% (active)
N#Cc1cnc2cc(OC[C@@H](O)CO)c(NC(=O)CC3CSSC3)cc2c1Nc1ccc(OCc2cccc(F)c2)c(Cl)c1	-60.9% (active)	-71% (active)	-85.2% (active)	-74.8% (active)	-58.8% (active)	-60.5% (active)	-78.2% (active)	-79.6% (active)
Brc1cnc2[nH]cc(-c3nnc(-c4ccccc4)o3)c2c1	56.5%	82%	78%	86.4%	63.6%	55.7%	104%	68.9%
COC(=O)c1cc(=O)nc(N/N=C/c2ccc(C)cc2)s1	105%	99.6%	115%	106%	89.9%	105%	106%	110%
O=C1c2cccc3cccc(c23)C(=O)N1CC#Cc1ccc2c3c(cccc13)C(=O)N(CCO)C2=O	98.2%	86.4%	92.7%	92.2%	106%	78.4%	106%	101%
CC(C)=CCC/C(C)=C/CC/C(C)=C/CC/C(C)=C/CSC[C@H](NC(=O)CCCCCN1CCN(C)CC1)C(=O)NC1CCCCC1	58.3%	102%	48.5%	-12.9% (active)	17%	6.51% (active)	63.8%	81.7%

SMILES	growth (T-47D breast)	growth (BT-549 breast)	growth (MDA-MB-435 melanoma)	growth (SW-620 colon)	growth (MCF7 breast)	growth (HCT-116 colon)	growth (HCC-2998 colon)	growth (KM12 colon)
O=C1CCC/C=C\C[C@H]2C=C(Cl)C(=O)/C2=C/C[C@H](CCCCC(F)(F)F)OC(=O)CCC/C=C\C[C@H]2C=C(Cl)C(=O)/C2=C/C[C@H](CCCCC(F)(F)F)O1	-7.29% [7.5 µM] (active)	-43.8% [7.5 µM] (active)	-14.3% [7.5 µM] (active)	-30.8% [7.5 µM] (active)	-38.9% [7.5 µM] (active)	-93.4% [7.5 µM] (active)	-54.7% [7.5 µM] (active)	-60.3% [7.5 µM] (active)
O=C(NC(Cc1cn(Cc2ccccc2)cn1)C(=O)O)OCC1c2ccccc2-c2ccccc21 (stereo not drawn)	112%	97.2%	113%	104%	104%	90.8%	113%	101%
C#Cc1cccc(NC(=O)C2CCCN(C(=O)CCl)C2)c1 (stereo not drawn)	84.2% [8.25 µM]	55.1% [8.25 µM]	43.8% [8.25 µM]	20.5% [8.25 µM]	59.1% [8.25 µM]	13% [8.25 µM]	97.2% [8.25 µM]	94.7% [8.25 µM]
COc1ccc2c(c1)c(-c1nc(-c3cn(C)c4ncccc34)cs1)cn2CCN	-0.878% (active)	96.9%	95.4%	62.3%	16.6%	80.5%	55%	45%
Cn1c2c(Cl)c(Cl)ccc2c2c(C#N)c[nH]c(=O)c21	102%	120%	115%	106%	96.5%	92.7%	97.2%	111%
N#Cc1c(-c2ccco2)nc2c(c(-c3ccccc3)nn2-c2ccccc2)c1-c1ccc(O)cc1	18.5%	64.7%	62.1%	48%	47.3%	36.9%	91.5%	43%
O=C1Nc2ccccc2/C1=C/c1cn(CCCn2c3ccccc3c(=O)c3ccccc32)c2ccccc12	74.1%	84.6%	94.6%	98.4%	47.3%	87%	96.3%	88.3%
Cc1cc(N(CCCNc2ccnc3cc(Cl)ccc23)Cc2ccco2)nc(N2CCN(C)CC2)n1	23.6%	50.2%	-5.06% (active)	33.6%	29%	28.3%	86.9%	63.3%
CC(C)C[C@@H](NC(=O)[C@@H](Cc1ccccc1)NC(=O)c1cnccn1)B1O[C@H]2[C@H](O)[C@@H](C(=O)NCCCC[C@@H]3NC(=O)[C@@H](Cc4ccccc4)NC(=O)[C@H](CC(=O)O)NC(=O)CNC(=O)[C@H](CCCN=C(N)N)NC3=O)O[C@@H](CN)[C@H]2O1	-70.4% (active)	-66.1% (active)	-78.1% (active)	-47.7% (active)	-17.1% (active)	-50% (active)	-78.9% (active)	-43.9% (active)
C/C(=N\Nc1cc(C)c2ccccc2n1)c1ccccn1	16.5%	24.1%	-90.9% (active)	7.9% (active)	-82.9% (active)	-76.2% (active)	4.77% (active)	4.67% (active)
O=C(N/N=C\c1ccccc1O)C1CC1	86.8%	112%	112%	108%	102%	107%	103%	100%
COc1cc(NC(C)CN(CC(C)C)C(C)C)c2ncccc2c1 (stereo not drawn)	31%	108%	114%	92.9%	43%	88.6%	103%	93.2%
O=c1[nH]c2c3ccncc3cc(-c3cccc(Cl)c3)c2c2cnccc12	60.5%	22%	64.9%	58.3%	22.7%	-31.5% (active)	61.5%	34.7%
Cc1cccc(C)c1NC(=O)CSC(=S)N1CCCCC1	85.4%	105%	110%	103%	97.8%	99.7%	100%	97.8%
CCN1CCN(C(=O)[C@]23CCC(C)(C)C[C@@H]2C2=CC[C@@H]4[C@@]5(C)C/C(=C/c6ccncc6)C(=O)C(C)(C)[C@@H]5CC[C@@]4(C)[C@]2(C)CC3)CC1	-2.08% (active)	-5.92% (active)	-29.9% (active)	-54.1% (active)	-53.6% (active)	-92.4% (active)	-68.8% (active)	-39.9% (active)

Reference: PubChem BioAssay (NCI)
